Test results from the supplement of paper PMC12282887.
± gives the standard deviation of the averaged measurements.

How the values were obtained:
Assay in all cases: promoter activity interaction Z-score (Lux/OD deviation from empty-vector control); higher = stronger promoter induction by the compound
[1] = system: E. coli BW25113 acrABp lux reporter
In short: (§1)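 E. coli BW25113, as wild type or one of three single-gene deletion strains, carried low-copy luxCDABE promoter reporters and grew in 40 µl LB Lennox in 384-well plates at 37°C, with OD600 and luminescence read every 30 min for 12 h. Each compound was run at four 1:2 dilutions in biological duplicates, integration spanned 0–8 h for wild type and 1–9 h for deletion strains, and wells under 10% of the median growth value were dropped. The score is the Z-transformed residual of growth-normalised luminescence fitted against a control.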

[2] = system: E. coli BW25113 marRABp lux reporter
In short: as §1

[3] = system: E. coli BW25113 micFp lux reporter
In short: as §1

[4] = system: E. coli BW25113 ompFp lux reporter
In short: as §1

[5] = system: E. coli BW25113 robp lux reporter
In short: as §1

[6] = system: E. coli BW25113 soxSp lux reporter
In short: as §1

[7] = system: E. coli BW25113 tolCp lux reporter
In short: as §1

[8] = 0.62 µg/ml, genetic background: wild type
[9] = 0.62 µg/ml, genetic background: ΔmarA
[10] = 0.62 µg/ml, genetic background: Δrob
[11] = 0.62 µg/ml, genetic background: ΔsoxS
[12] = 1.2 µg/ml, genetic background: wild type
[13] = 2.5 µg/ml, genetic background: wild type
[14] = 0.28 µg/ml, genetic background: wild type
[15] = 0.28 µg/ml, genetic background: ΔmarA
[16] = 0.28 µg/ml, genetic background: Δrob
[17] = 0.28 µg/ml, genetic background: ΔsoxS
[18] = 0.56 µg/ml, genetic background: wild type
[19] = 0.56 µg/ml, genetic background: ΔmarA
[20] = 0.56 µg/ml, genetic background: Δrob
[21] = 0.56 µg/ml, genetic background: ΔsoxS
[22] = 1.1 µg/ml, genetic background: wild type
[23] = 1.1 µg/ml, genetic background: ΔmarA
[24] = 1.1 µg/ml, genetic background: Δrob
[25] = 1.1 µg/ml, genetic background: ΔsoxS
[26] = 2.2 µg/ml, genetic background: wild type

CC(=O)C(NC(=O)C(C)C(O)C(C)NC(=O)C(NC(=O)c1nc(C(CC(N)=O)NCC(N)C(N)=O)nc(N)c1C)C(O[C@@H]1O[C@@H](CO)[C@@H](O)[C@H](O)[C@]1(C)O[C@@H]1OC(CO)[C@H](O)[C@](O)(C(N)=O)[C@H]1O)c1cnc[nH]1)C(=O)NCCC1=NC(c2nc(C(N)=O)cs2)CS1 (some centres not stated) [Phleomycin]
promoter activity interaction Z-score [1, 8]: 1.07 ± 0.23
promoter activity interaction Z-score [1, 9]: -0.273 ± 0.32
promoter activity interaction Z-score [1, 10]: 1.04
promoter activity interaction Z-score [1, 11]: 0.298 ± 1.3
promoter activity interaction Z-score [1, 12]: 2.12
promoter activity interaction Z-score [2, 8]: 1.05 ± 0.22
promoter activity interaction Z-score [2, 9]: 2.57
promoter activity interaction Z-score [2, 10]: 1.98
promoter activity interaction Z-score [2, 11]: 1.57
promoter activity interaction Z-score [2, 12]: 2.71 ± 0.25
promoter activity interaction Z-score [3, 8]: -0.476 ± 0.019
promoter activity interaction Z-score [3, 9]: -0.254 ± 0.023
promoter activity interaction Z-score [3, 10]: -0.0516 ± 0.18
promoter activity interaction Z-score [3, 11]: -0.651 ± 0.16
promoter activity interaction Z-score [3, 12]: -1.14 ± 0.14
promoter activity interaction Z-score [3, 13]: -0.981 ± 0.31
promoter activity interaction Z-score [4, 8]: 1.83 ± 0.41
promoter activity interaction Z-score [4, 9]: 0.799 ± 2
promoter activity interaction Z-score [4, 10]: -0.998
promoter activity interaction Z-score [4, 11]: 1.46 ± 2.8
promoter activity interaction Z-score [4, 12]: -0.554
promoter activity interaction Z-score [5, 8]: -0.5306 ± 0.0049
promoter activity interaction Z-score [5, 9]: -0.313 ± 0.067
promoter activity interaction Z-score [5, 10]: -1.12
promoter activity interaction Z-score [5, 11]: -0.519 ± 0.41
promoter activity interaction Z-score [5, 12]: -0.94 ± 0.28
promoter activity interaction Z-score [6, 8]: 0.286 ± 0.032
promoter activity interaction Z-score [6, 9]: -0.0997 ± 0.0027
promoter activity interaction Z-score [6, 10]: -0.106 ± 0.024
promoter activity interaction Z-score [6, 11]: 3.11 ± 2.5
promoter activity interaction Z-score [6, 12]: -0.481 ± 0.012
promoter activity interaction Z-score [6, 13]: -0.666 ± 0.31
promoter activity interaction Z-score [7, 8]: -0.425 ± 0.84
promoter activity interaction Z-score [7, 9]: -0.832 ± 0.55
promoter activity interaction Z-score [7, 10]: -0.362 ± 0.33
promoter activity interaction Z-score [7, 11]: 0.481 ± 0.63
promoter activity interaction Z-score [7, 12]: -0.433 ± 0.62
promoter activity interaction Z-score [7, 13]: -1.33 ± 1.2

CC[C@H]1OC(=O)[C@H](C)[C@@H](O[C@H]2C[C@@](C)(OC)[C@@H](O)[C@H](C)O2)[C@H](C)[C@@H](O[C@@H]2O[C@H](C)C[C@H](N(C)C)[C@H]2O)[C@](C)(O)C[C@@H](C)CN(C)[C@H](C)[C@@H](O)[C@]1(C)O [Azithromycin]
promoter activity interaction Z-score [1, 14]: 0.612 ± 0.28
promoter activity interaction Z-score [1, 15]: -0.667 ± 0.48
promoter activity interaction Z-score [1, 16]: 0.324 ± 0.28
promoter activity interaction Z-score [1, 17]: 0.489 ± 0.8
promoter activity interaction Z-score [1, 18]: 1.13 ± 0.12
promoter activity interaction Z-score [1, 19]: 0.048 ± 0.66
promoter activity interaction Z-score [1, 20]: 2.23 ± 0.08
promoter activity interaction Z-score [1, 21]: 3.66 ± 1.6
promoter activity interaction Z-score [1, 22]: 4.08 ± 1
promoter activity interaction Z-score [1, 23]: 6.35 ± 6.2
promoter activity interaction Z-score [1, 24]: 3.65 ± 1.2
promoter activity interaction Z-score [1, 25]: 4.28 ± 1.8
promoter activity interaction Z-score [1, 26]: 7.14 ± 1.1
promoter activity interaction Z-score [2, 14]: 0.645 ± 0.36
promoter activity interaction Z-score [2, 15]: 0.703 ± 1.2
promoter activity interaction Z-score [2, 16]: 0.528 ± 0.82
promoter activity interaction Z-score [2, 17]: 0.0278 ± 0.18
promoter activity interaction Z-score [2, 18]: 1.8 ± 0.42
promoter activity interaction Z-score [2, 19]: 1.75 ± 0.93
promoter activity interaction Z-score [2, 20]: 1.66 ± 0.88
promoter activity interaction Z-score [2, 21]: 3.09 ± 1.8
promoter activity interaction Z-score [2, 22]: 4.3 ± 0.46
promoter activity interaction Z-score [2, 23]: 4.49 ± 2
promoter activity interaction Z-score [2, 24]: 2.983 ± 0.0035
promoter activity interaction Z-score [2, 25]: 4.44 ± 2.6
promoter activity interaction Z-score [3, 14]: 0.698 ± 0.19
promoter activity interaction Z-score [3, 15]: -0.163 ± 0.0028
promoter activity interaction Z-score [3, 16]: 0.125 ± 0.087
promoter activity interaction Z-score [3, 17]: 0.248 ± 0.093
promoter activity interaction Z-score [3, 18]: 0.273 ± 0.86
promoter activity interaction Z-score [3, 19]: -0.14 ± 0.018
promoter activity interaction Z-score [3, 20]: 0.558 ± 0.35
promoter activity interaction Z-score [3, 21]: -0.483 ± 0.018
promoter activity interaction Z-score [3, 22]: -0.839 ± 0.87
promoter activity interaction Z-score [3, 23]: -0.439 ± 0.056
promoter activity interaction Z-score [3, 24]: 0.39 ± 0.33
promoter activity interaction Z-score [3, 25]: -0.925 ± 0.18
promoter activity interaction Z-score [3, 26]: -1.39
promoter activity interaction Z-score [4, 14]: 0.438 ± 0.0074
promoter activity interaction Z-score [4, 15]: -0.225 ± 0.85
promoter activity interaction Z-score [4, 16]: 0.663 ± 0.29
promoter activity interaction Z-score [4, 17]: 0.266 ± 1.3
promoter activity interaction Z-score [4, 18]: 1.95 ± 0.52
promoter activity interaction Z-score [4, 19]: 1.13 ± 0.094
promoter activity interaction Z-score [4, 20]: 3.25 ± 1.9
promoter activity interaction Z-score [4, 21]: 2.77 ± 0.12
promoter activity interaction Z-score [4, 22]: 0.0139 ± 0.62
promoter activity interaction Z-score [4, 23]: 0.739 ± 3.3
promoter activity interaction Z-score [4, 24]: -0.756 ± 0.22
promoter activity interaction Z-score [4, 25]: 3.18 ± 1.5
promoter activity interaction Z-score [5, 14]: -0.606 ± 0.46
promoter activity interaction Z-score [5, 15]: -2.26 ± 0.22
promoter activity interaction Z-score [5, 16]: -1.42 ± 0.052
promoter activity interaction Z-score [5, 17]: -1.11 ± 0.5
promoter activity interaction Z-score [5, 18]: -1.97 ± 0.83
promoter activity interaction Z-score [5, 19]: -2.42 ± 0.28
promoter activity interaction Z-score [5, 20]: -1.4 ± 0.26
promoter activity interaction Z-score [5, 21]: -1.99 ± 0.19
promoter activity interaction Z-score [5, 22]: -3.21 ± 1
promoter activity interaction Z-score [5, 23]: -3.49 ± 0.67
promoter activity interaction Z-score [5, 24]: -2.09 ± 0.15
promoter activity interaction Z-score [5, 25]: -2.73 ± 0.21
promoter activity interaction Z-score [5, 26]: -3.03
promoter activity interaction Z-score [6, 14]: 0.146 ± 0.018
promoter activity interaction Z-score [6, 15]: -0.132 ± 0.027
promoter activity interaction Z-score [6, 16]: 0.101 ± 0.33
promoter activity interaction Z-score [6, 17]: 0.569 ± 0.9
promoter activity interaction Z-score [6, 18]: 0.342 ± 0.019
promoter activity interaction Z-score [6, 19]: -0.134 ± 0.052
promoter activity interaction Z-score [6, 20]: 0.401 ± 0.02
promoter activity interaction Z-score [6, 21]: 1.917 ± 0.018
promoter activity interaction Z-score [6, 22]: 2.27 ± 0.33
promoter activity interaction Z-score [6, 23]: 1.16 ± 0.1
promoter activity interaction Z-score [6, 24]: 1.69 ± 0.21
promoter activity interaction Z-score [6, 25]: 2.06 ± 0.22
promoter activity interaction Z-score [6, 26]: 2.59 ± 1.8
promoter activity interaction Z-score [7, 14]: 1.23 ± 0.81
promoter activity interaction Z-score [7, 15]: 0.138 ± 0.034
promoter activity interaction Z-score [7, 16]: 0.66 ± 0.69
promoter activity interaction Z-score [7, 17]: 2.05 ± 0.54
promoter activity interaction Z-score [7, 18]: 1.21 ± 1.3
promoter activity interaction Z-score [7, 19]: 0.283 ± 0.058
promoter activity interaction Z-score [7, 20]: 1.89 ± 0.14
promoter activity interaction Z-score [7, 21]: 2.57 ± 1.3
promoter activity interaction Z-score [7, 22]: 3.44 ± 0.47
promoter activity interaction Z-score [7, 23]: 1.58 ± 1.8
promoter activity interaction Z-score [7, 24]: 4.99 ± 0.58
promoter activity interaction Z-score [7, 25]: 4.53 ± 2
promoter activity interaction Z-score [7, 26]: 5.2 ± 2.8
